From PubChem BioAssay AID1259313 (Sanford-Burnham Center for Chemical Genomics, 2017) come the findings set out here.

The whole screen tested about 340,000 compounds, of which about 8,500 (2.5%) were called active. The sample holds actives, similar compounds and a random draw of the others, so the mix is not that of the screen.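 The calls were made as follows: active = melting temperature shift of at least 10% of the positive control shift, at one fixed dose; inactive = the rest.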

The test relates to Glutamate receptor ionotropic, NMDA 3A (GRIN3A) ligand-binding domain. As to the kind of experiment: binders of NR3A ligand-binding domain, primary screen, biophysical, differential scanning fluorimetry, uHTS (AID 1259313). The following applies: NR3A LBD differential scanning fluorimetry, at 25 µM, hits give high values, 0% = protein alone, 100% = glycine-bound protein. (In general: In DSF a fluorescence change marks the thermal transition of the protein.)
`CCCc1cc(C(=O)Nc2ccc(C(=O)OC)cc2)cs1`: the Tm shift relative to glycine control was -10.4% (inactive).

`NS(=O)(=O)c1ccc(CCNC(=O)CN2C(=O)c3ccccc3S2(=O)=O)cc1`: the Tm shift relative to glycine control is 3.53% (inactive).

Regarding `COC(=O)[C@]1(Cc2ccccc2)N[C@H](CN(C)S(=O)(=O)c2ccc(OC(F)(F)F)cc2)[C@@H]2C(=O)N(Cc3ccccc3)C(=O)[C@@H]21`, the Tm shift relative to glycine control was 18.1% (active).

As to `CC(C)c1cc(CN2CCOCC2)cc(C(C)C)c1O`, the Tm shift relative to glycine control is -0.77% (inactive).

`Cc1cc(N=Nc2ccc3ccccc3c2)ccc1O`: the Tm shift relative to glycine control was 28.8% (active).

With `CC(=O)N1C(=O)/C(=C2\SC(=S)N(NC(=O)c3ccc(O)cc3)C2=O)c2ccccc21`, the Tm shift relative to glycine control is 21.7% (active).

With `NS(=O)(=O)c1ccc(NC(=O)COC(=O)c2c3c(nc4ccccc24)/C(=C\c2ccc4c(c2)OCO4)CCC3)cc1`, the Tm shift relative to glycine control was 38% (active).

In the case of `Cc1cccc(NC(=O)C(C)N2C(=O)C3C4CC(C(Br)C4Br)C3C2=O)c1` (centres undefined), the Tm shift relative to glycine control is 13.7% (active).

With `O=[N+]([O-])c1cc(C(F)(F)F)ccc1NCCc1ccncc1`, the Tm shift relative to glycine control was 0.61% (inactive).

With `O=C(CSc1nnc(-c2ccncc2)o1)Nc1cccc(Cl)c1`, the Tm shift relative to glycine control was -2.14% (inactive).

In the case of `N#Cc1ccc(C2N=C(c3ccccc3)NO2)cc1` (centres undefined), the Tm shift relative to glycine control was 0.19% (inactive).

`Cc1ccc(S(=O)(=O)NCC(=O)Nc2ccc3c(c2)OCCO3)cc1`: the Tm shift relative to glycine control was 0.9% (inactive).

As for `CC(=O)Nc1ccc(C(=O)CSc2nc3ccc(C)cc3[nH]2)cc1`, the Tm shift relative to glycine control was -17.4% (inactive).

As for `CCOc1cc(/C=C(\C#N)c2nc(-c3cccs3)c(NC(C)=O)s2)ccc1O`, the Tm shift relative to glycine control was 10.9% (active).

Turning to `COc1cccc(NC(=O)CSc2nnc(-c3cccnc3)o2)c1`, the Tm shift relative to glycine control is -0.43% (inactive).

As to `COc1ccc(Br)cc1C(=O)Nc1cccc(C)c1C`, the Tm shift relative to glycine control is -2.13% (inactive).

For the compound `Cc1cc(C)c2cc(CN(Cc3cccs3)Cc3nnnn3CC3CCCO3)c(=O)[nH]c2c1` (centres undefined), the Tm shift relative to glycine control was -5.51% (inactive).

Regarding `COc1ccc(Br)cc1/C=N/NC(=O)c1cccc(S(=O)(=O)N2CCOCC2)c1`, the Tm shift relative to glycine control was -9.01% (inactive).

In the case of `N/C(=N\c1nc2ccccc2o1)NC(=O)C(Cc1ccccc1)N1C(=O)c2ccccc2C1=O` (centres undefined), the Tm shift relative to glycine control was -1.81% (inactive).

As for `COc1ccc(CNC(=O)COc2ccccc2C(=O)c2cnn(-c3ccccc3)c2)cc1OC`, the Tm shift relative to glycine control is 0.33% (inactive).

As to `CCC1CCCCN1CCNS(=O)(=O)c1ccc2c(c1)CCN2C(C)=O` (centres undefined), the Tm shift relative to glycine control is -1.49% (inactive).

For the compound `C#CCOCCOCCOCCNc1nc(N2CCN(C(=O)[C@H](C(C)C)n3cc(CCO)nn3)CC2)nc(N2CCN(C(=O)[C@H]([C@@H](C)CC)n3cc(CCCN=C(N)N)nn3)CC2)n1`, the Tm shift relative to glycine control is 1.78% (inactive).

Regarding `CCn1c(SCC(=O)NC2CC2)nnc1-c1ccccc1OC`, the Tm shift relative to glycine control was -19.3% (inactive).

Consider `Cc1ccc(C)c(OCc2cc(C(=O)N3CCN(c4cnccn4)CC3)no2)c1`, for which the Tm shift relative to glycine control was 4% (inactive).

Regarding `CNc1nc(=O)n(C2CCCO2)cc1C` (centres undefined), the Tm shift relative to glycine control is -4.19% (inactive).

Take `COC(=O)c1ccc(NCc2cc(O)ccc2O)cc1`: the Tm shift relative to glycine control was 5.08% (inactive).

On to `CCOC(=O)C1=C(C)c2ccccc2OC1C(=O)OCC` (centres undefined), for which the Tm shift relative to glycine control was 0.67% (inactive).

Turning to `O=C(CSc1ccc([N+](=O)[O-])cn1)Nc1ccc(N2CCOCC2)cc1`, the Tm shift relative to glycine control was 0.67% (inactive).

On to `O=C(Nc1ccc(S(=O)(=O)N2CCOCC2)cc1)c1ccc2ncsc2c1`, for which the Tm shift relative to glycine control is 23.1% (active).

`COCC(=O)Nc1nnc(COc2ccccc2)s1`: the Tm shift relative to glycine control is 2.29% (inactive).

Turning to `COCC1CCN(C(=O)c2ccc3oc(Cc4ccccc4)nc3c2)C1` (centres undefined), the Tm shift relative to glycine control was -2.47% (inactive).

As for `COC(=O)c1cccc(-n2[nH]nnc2=S)c1`, the Tm shift relative to glycine control is -0.34% (inactive).

For the compound `CCn1c(CSc2nc(C)cc(C)n2)nnc1SCC(N)=O`, the Tm shift relative to glycine control is 1.48% (inactive).

`C#CCOCCOCCOCCNc1nc(N2CCN(C(=O)CCCCCCCCCCNC(=O)[C@H]([C@@H](C)CC)n3cc(CCCCN=C(N)N)nn3)CC2)nc(N2CCN(C(=O)CCCCCCCCCCNC(=O)[C@H](CO)n3cc(CCCSC)nn3)CC2)n1`: the Tm shift relative to glycine control was 17% (active).

Regarding `COc1cc(/C=N/Nc2nc3ccccc3s2)ccc1O`, the Tm shift relative to glycine control is 20.7% (active).

For `Cc1cccc(C(=O)Nc2ccc(CC(=O)O)cc2)c1`, the Tm shift relative to glycine control is -4.02% (inactive).

For the compound `COc1cccc2c1C(=O)c1c(O)c3c(c(O)c1C2=O)CC(O)(C(C)=NNC(=O)c1ccc(Cl)c(Cl)c1)CC3OC1CC(N)C(O)C(C)O1` (centres undefined), the Tm shift relative to glycine control is -18.1% (inactive).

In the case of `O=C(Nc1ccncc1)c1cc2ccccc2o1`, the Tm shift relative to glycine control is -15% (inactive).

As to `O=C(Cn1c(NCCO)nc2ccccc21)c1ccc(Cl)cc1Cl`, the Tm shift relative to glycine control is -1.09% (inactive).

Regarding `Cn1cc(S(=O)(=O)NC(c2ccccc2)c2ccccc2)c(=O)n(C)c1=O`, the Tm shift relative to glycine control was -0.16% (inactive).

In the case of `Brc1ccc(-c2csc(N/N=C/c3cccnc3)n2)cc1`, the Tm shift relative to glycine control was 3.34% (inactive).

Turning to `COc1cccc(Nc2nc(N)c([N+](=O)[O-])c(NCc3ccco3)n2)c1`, the Tm shift relative to glycine control is -10.5% (inactive).

Regarding `O=C(Cc1cccs1)N/N=C/c1ccc(OCc2ccccc2)cc1`, the Tm shift relative to glycine control is 2.17% (inactive).

Turning to `CS/C(=C\[N+](=O)[O-])Nc1ccc(C)cc1`, the Tm shift relative to glycine control was -1.04% (inactive).

Take `Cc1ccc(-c2cn3cc([N+](=O)[O-])ccc3n2)cc1`: the Tm shift relative to glycine control is 0.72% (inactive).

As for `CCOc1cccc(SCc2noc(C(=O)NC(C)C)c2C(=O)O)c1`, the Tm shift relative to glycine control is -0.97% (inactive).

Take `O=C(NCCc1ccc(Cl)cc1Cl)c1cc([N+](=O)[O-])c[nH]c1=O`: the Tm shift relative to glycine control is -10.1% (inactive).

Consider `CCC(=O)Nc1nc(C)c(C(=O)Nc2cccc(Cl)c2)s1`, for which the Tm shift relative to glycine control is 0.19% (inactive).

For the compound `COc1ccc(Br)cc1C(=O)NC(=S)Nc1cc(-c2nc3ccccc3[nH]2)ccc1C`, the Tm shift relative to glycine control is 25.9% (active).

As to `COc1ccc(CN2CN(C(C)C)CSC2=S)cc1`, the Tm shift relative to glycine control is 1.51% (inactive).

On to `CCOc1cc(NS(=O)(=O)c2ccc(OC)cc2)c(OCC)cc1NC(C)=O`, for which the Tm shift relative to glycine control was 1.23% (inactive).

`COCc1nnc(NC(=O)c2ccc3c(c2)OCO3)s1`: the Tm shift relative to glycine control was -0.5% (inactive).

Turning to `Cc1ccc(-c2nn(-c3ccccc3)cc2/C=C2\SC(=S)N(CCCCCC(=O)O)C2=O)o1`, the Tm shift relative to glycine control is -394% (inactive).

For the compound `O=C(/C=C\NCC(=O)c1ccccc1)c1ccccc1`, the Tm shift relative to glycine control is 12.7% (active).

For `Cc1ccc(C2=NN(C)c3nc4ccccc4n3C2)cc1`, the Tm shift relative to glycine control was -0.88% (inactive).

For `COCc1c(C(=O)N/N=C\c2cccnc2)nnn1-c1nonc1N`, the Tm shift relative to glycine control was -1.82% (inactive).

In the case of `O=C(COC(=O)c1c2c(nc3ccccc13)/C(=C\c1cccs1)CCC2)Nc1ccccc1Cl`, the Tm shift relative to glycine control is 14.6% (active).

As to `CN(CCC#N)c1ncnc2scc(-c3ccccc3)c12`, the Tm shift relative to glycine control was 10.9% (active).

On to `Cc1cc(F)ccc1S(=O)(=O)Nc1ncnc2scc(-c3ccc(F)cc3)c12`, for which the Tm shift relative to glycine control was 10.2% (active).

For the compound `NS(=O)(=O)c1ccc(CCNc2nc(C(F)(F)F)nc3ccccc23)cc1`, the Tm shift relative to glycine control was -7.08% (inactive).

On to `Cc1sc2ncnc(N3CCC(C(=O)Nc4nc5ccc(Cl)cc5s4)CC3)c2c1C`, for which the Tm shift relative to glycine control was 7.43% (inactive).

Take `O=C1C(=O)N(CCCN2CCOCC2)C(c2ccc([N+](=O)[O-])cc2)/C1=C(\O)c1ccc2c(c1)OCCO2` (centres undefined): the Tm shift relative to glycine control is 0% (inactive).

`CSCCC(NC(=O)c1ccc(Cl)cc1Cl)C(=O)NNC(=O)c1csc(N2CCOCC2)n1` (centres undefined): the Tm shift relative to glycine control was -1.92% (inactive).

For the compound `CCN(CC)c1ccc(NC(=O)c2ccc(=O)[nH]c2)cc1S(=O)(=O)Nc1ccc(OC)cc1`, the Tm shift relative to glycine control is -4.98% (inactive).
